Screening results deposited in PubChem BioAssay by National Center for Advancing Translational Sciences (NCATS).
S2 tox = cell viability loss in ATXN counter-screen; Potency, µM (titrated, usually from 56.7 µM), most hits filed as cytotoxic; 400,000 tested, 0.49% active; AID 651635; S2 cells (HEK-293 line with an ATXN2-luciferase reporter) viability, CellTiter-Fluor protease fluorescence, 24 h; further: nearly all actives have a fitted effect of over 40% in size
DT40 TDP1 no CPT = qHTS for Inhibitors of human tyrosyl-DNA phosphodiesterase 1 (TDP1): qHTS in cells in absence of CPT; AID 686978, 2013; 420,000 tested, 15% active; Potency, µM (doses to about 46.2 µM), inactives show top-dose activity change, negative = growth inhibition, most hits filed as inhibitors; DT40 Tdp1-/- hTDP1 cells, no CPT, ATP luminescence, 48 h; further: on the % scale 0 is the no-effect control and ±100 the full control effect; nearly all actives have a fitted effect of over 55% in size
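Luminescent ATP content (CellTiter-Glo) served as the growth readout. Knockout chicken DT40 cells expressing human TDP1 were exposed to compounds without camptothecin for a minimum 48 hr at 37 °C.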
ATXN2 expr inh = reduces ATXN2 reporter expression in HEK-293 cells; 360,000 tested, 0.72% active; HEK-293 ATXN2-luciferase reporter, luminescence, 24 h; Potency, µM (doses to about 57 µM), for inactives: top-dose activity change, negative = inhibition, actives largely listed as inhibitors; AID 1745845; further: on the % scale 0 is the no-effect control and ±100 the full control effect; nearly all actives have a fitted effect of over 55% in size
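ATXN2-luciferase reporter cells (luciferase flanked by upstream and downstream ATXN2 gene portions) were treated 24 h at 37 °C with compounds at up to 57 uM. SteadyGlo luminescence gave expression; GF-AFC fluorescence gave viability.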
TGFb SMAD3 inh = inhibitors of TGF-b signaling; HepG2 CAGA-GFP TGF-b/SMAD3 reporter, GFP fluorescence, 18 h; TGF-beta stimulated, 500 pg/mL final; Potency, µM (top dose mostly 46.1 µM), without a hit: top-dose activity, negative = inhibition, most hits filed as inhibitors; 410,000 tested, 1.2% active; AID 588855; further: on the % scale 0 is the no-effect control and ±100 the full control effect; nearly all actives have a fitted effect of over 65% in size
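HEPG2 CAGA-GFP, 1000 cells/well; 2 h settle, 37 C; cpd via pin tool; TGF-b 500 pg/mL final; 18 h, 37 C; GFP imaging ex488/em500-530; %Activity normalised to -TGF-b and +DMSO controls; CRC fit, curve class.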
DT40 TDP1 CPT = DT40-hTDP1 cell growth loss with CPT. chicken DT40 Tdp1-/-;hTDP1 cells + 20 nM CPT, ATP luminescence, 48 h. Potency, µM (series often up to 46.2 µM), for inactives: at the highest dose activity change, negative = growth inhibition, most hits filed as inhibitors. 420,000 tested, 12% active. AID 686979; further: on the % scale 0 is the no-effect control and ±100 the full control effect; nearly all actives have a fitted effect of over 55% in size
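Cell growth measured by CellTiter-Glo luminescence after a minimum 48 h, 37 C compound exposure with 20 nM CPT in Tdp1-knockout DT40 cells stably expressing hTDP1, seeded 400/well; qHTS titration format.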
HepG2 tox = counter-screen for TGF-b inhibitors: cytotoxicity in HepG2 cells; Potency, µM (highest dose often 46.1 µM), for the others: top-dose activity change, negative = cytotoxicity, hits mostly cytotoxic; AID 588856; 410,000 tested, 0.76% active; HepG2 CAGA-GFP viability, ATP luminescence, 18 h
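HepG2 CAGA-GFP cells (1000/well, DMEM with 1% FBS) received compound, then TGF-beta at 500 pg/mL final, and were incubated 18 hours at 37 degrees C. Viability was read by CellTiter-Glo luminescence. Media-only wells were set as complete cell-killing and DMSO as no toxicity.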
Active calls of the source: *; i = inactive; ? = inconclusive; nt = no result given; ! = repeats disagree; [ ] = another dose, or the depositor's remark. Shown are actives, neighbours in structure and some others; about 17% of the full set was active somewhere. The call rests on the fitted dose curve; in most records, active means well fitted curve in the direction sought with a large enough effect; inconclusive means small, poorly fitted or top-dose-only effect, or another doubt; inactive means no such curve, though single readings can be large; an effect the other way counts as inactive or inconclusive. Potency means the concentration at half of the fitted maximal effect.

SMILES	S2 tox	DT40 TDP1 no CPT	ATXN2 expr inh	TGFb SMAD3 inh	DT40 TDP1 CPT	HepG2 tox
O=C1CSC(=Nc2ccc(O)cc2)N1c1ccc(O)cc1	i	9%	-2%	3%	-2%	4%
c1ccc(CNc2c(-c3cccc(SC4CCCCC4)c3)nc3ccccn23)cc1	?	?	-1%	?	?	-61%
CC1=NN(c2nc(-c3ccc(C)cc3)cs2)C(=O)C1N=Nc1ccccc1O (configuration not stated)	i	4.6µM*	?	-26%	4.1µM*	-17%
O=C(CC1C[C@H](C(=O)N2CCOCC2)[C@@]2(CCC3CCCC3)c3[nH]c4ccccc4c3CCN2C1=O)NCc1cccc(C(F)(F)F)c1 (some centres not stated)	i	?	2%	24%	23µM*	4%
O=C(Cc1ccc(OCCC2CCCCC2)cc1)NO	nt	10µM*	nt	-15%	7.1µM*	-7%
CC(C)(C)c1ccc(OCCC(=O)Nc2cccc(S(=O)(=O)N3CCCCC3)c2)cc1	i	?	-7%	?	?	-14%
CC1C/C(=N/NC(=O)c2cccc(F)c2)c2ccc(O)cc2C1 (configuration not stated)	i	?	10%	21%	22µM*	-30%
CN(C)C(=O)N1CCC(C(=O)NCc2cccs2)CC1	i	5%	4%	13%	-12%	-6%
O=C(CSc1ccc([N+](=O)[O-])cc1)Nc1ccccc1N1CCOCC1	i	21µM*	-13%	-1%	?	-15%
COc1cc(/C=C2\SC(=S)N(CCC(=O)Nc3cccc(O)c3)C2=O)cc(OC)c1OC	?	16µM*	-25%	13µM*	?	-36%
CC(C)OP(=O)(c1ccccc1)c1ccccc1	i	-17%	-10%	0%	-3%	-19%
COc1ccc(CCNC(=O)c2ccc3c(c2)N(Cc2ccc(C)cc2)CCS3)cc1OC	?	16µM*	12%	-21%	18µM*	-20%
O=C(Nc1nc2nc(-c3ccccc3)cc(-c3ccccc3)n2n1)c1ccco1	i	23µM*	11%	-5%	23µM*	-22%
C[C@H](NC(=O)c1nc[nH]c1C(=O)NC(c1ccccc1)c1ccccc1)C(=O)OCc1ccccc1	?	23µM*	-20%	?	23µM*	-13%
Cc1ccccc1C1c2[nH]c3ccccc3c2CCN1CCCn1cccn1 (configuration not stated)	i	13µM*	?	-9%	?	-8%
CCCS(=O)(=O)NCc1c(C)ncc2c1CCN(C(=O)c1ccc(Cl)cc1)C2	i	-16%	nt	nt	-3%[9.04 µM]	nt
COc1ccc(-c2ccc3c(c2)C2CC3CCN2C(=O)OCc2ccccc2)cc1 (configuration not stated)	i	?	25%	-21%	16µM*	-17%
COc1ccc(Cl)cc1NC(=O)NCc1noc2ccccc12	i	?	-29%	-16%	?	-17%
O=c1[nH]cnc2c1ncn2[C@@H]1C[C@@H](O)[C@H](CO)O1	i	-27%	5%	8%	?	25%
Cc1ccc(Cn2c(CN3CCC(C(=O)O)CC3)cc3ccccc32)cc1	nt	-27%	nt	nt	-30%	-25%
CN1OC[C@@H]2CN(Cc3cc(Cl)cc(Cl)c3)[C@H](c3cccc(-c4ccc(C#N)cc4)c3)C[C@@H]21	?	?	-18%	-3%	21µM*	-23%
COc1ccc(C2C=C(c3ccccc3)Nc3nc(CCCO)nn32)cc1 (configuration not stated)	nt	?	-7%	18%	-25%	-1%
O=S(=O)(c1ccc2nc(Nc3cccc(F)c3)ccc2c1)N1CCCC1	i	?	-18%	-25%	23µM*	-26%
O=C(CN1C(=O)NC2(CCCC2)C1=O)NNC(=O)c1ccc(F)cc1	i	-18%	-24%	-26%	7%	-35%
COc1ccc(-c2noc(CCCC(=O)NCc3ccco3)n2)cc1OC	i	?	2%	0%	-1%	-4%
SMILES	S2 tox	DT40 TDP1 no CPT	ATXN2 expr inh	TGFb SMAD3 inh	DT40 TDP1 CPT	HepG2 tox
Fc1ccccc1Cc1noc(CN2CCN(C/C=C/c3ccccc3)CC2)n1	i	18µM*	nt	?	18µM*	-21%
O=C(Cc1ccc2c(c1)OCCO2)Nc1cc(C(F)(F)F)ccc1N1CCOCC1	?	?	-27%	4%	?	-34%
CCOC(=O)C1CCN(CCC(=O)Nc2ccc(F)cc2)CC1	?	-2%	-11%	-8%	-14%	-17%
O=C(Nc1nc(COc2ccccc2)cs1)c1ccccc1F	i	?	32%	?	-28%	-9%
C[N+]1(C)[C@@H]2C[C@@H](OC(=O)C(O)(c3cccs3)c3cccs3)C[C@H]1[C@@H]1O[C@@H]12	nt	nt	3%	nt	nt	nt
O=c1c(Cc2ccc(Cl)cc2Cl)c(O)ccn1CC(F)(F)F	i	5%	4%	-12%	-8%	8%
CC(C)c1ccc(NC(=O)N2CCc3ccccc3C2)cc1	i	?	80%	-6%	?	-14%
O=C(CCC(=O)c1ccc(F)cc1)Nc1cccc(Br)c1	i	8%	-27%	0%	6%	-5%
Cc1ccc(CNC(=O)c2sc3nc(C)cc(C)c3c2-n2cccc2)cc1	nt	?	nt	-2%	-24%	-14%
C/C(=N/OC(=O)c1ccc(C)cc1)c1ccc(N2C(=O)C3CCCCC3C2=O)cc1 (configuration not stated)	?	16µM*	6%	-4%	?	-2%
C[C@@H]1[C@H](c2ccccc2)OCCS(=O)(=O)N1Cc1ccc(Cl)cc1	nt	10µM*	nt	?	11µM*	0%
Oc1ccc(Oc2ccc3c(C(F)(F)F)cc(C(F)(F)F)nc3n2)cc1	?	18µM*	?	?	15µM*	-85%
CCOc1ccc(/C=C2/Sc3ccc(C(=O)N4CCOCC4)cc3N(C)C2=O)cc1OC	i	16µM*	-15%	-12%	?	-7%
